JMJD2A Tudor inh – inhibitors of human JMJD2A Tudor domain | AlphaScreen JMJD2A-Tudor / H3K4me3 peptide binding | actives 4.4% (n = 390,000) | O75164 | Potency, µM (highest dose often 114 µM), inactives show at the highest dose activity change, negative = inhibition, most hits filed as inhibitors; also: potency is read from the fitted curve at half-maximal effect; % is scaled to controls: 0 for no effect and ±100 for the full control effect; nearly all actives have a fitted effect of over 50% in size
HP1b chromo inh – blocks HP1-beta chromodomain binding to methylated histone tails; AlphaScreen HP1-beta / biotin-H3K9me3 peptide binding; Potency, µM (titrated, usually from 114 µM), for inactives: top-dose activity change, negative = inhibition, actives largely listed as inhibitors; actives 0.56% (n = 390,000); also: potency is read from the fitted curve at half-maximal effect; nearly all actives have a fitted effect of over 70% in size
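Compound inhibition of the preformed complex between 50 nM HP1-beta and 50 nM biotinylated H3K9me3 peptide was read by AlphaScreen. Buffer was PBS pH 7.4 with 0.01% Tween-20. Incubations ran 30 min at room temperature, with 10 ug/mL donor/acceptor beads.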
PLK1 PBD inh – PLK1 (human) polo-box domain binding inhibition; P53350; Plk1 PBD binding of FITC phosphopeptide, fluorescence polarization; Potency, µM, inactives show max response, negative = inhibition, most hits filed as inhibitors; actives 2.8% (n = 360,000); also: potency is read from the fitted curve at half-maximal effect; series mostly up to about 57 µM; % is scaled to controls: 0 for no effect and ±100 for the full control effect; nearly all actives have a fitted effect of over 65% in size
PI5P4Ka inh – inhibitors of human PI5P4K alpha; actives 1.2% (n = 330,000); P48426; AID 652105; max response, %; PI5P4Kalpha enzyme, ADP-Glo luminescence, 60 min; active compounds read low; active = max response of -50% or lower; inconclusive = between -30% and -50%; inactive = -30% or higher; also: value at the top dose of about 77 µM; % is scaled to controls: 0 for no effect and ±100 for the full control effect
Target sequence (P48426 whole entry, looked up): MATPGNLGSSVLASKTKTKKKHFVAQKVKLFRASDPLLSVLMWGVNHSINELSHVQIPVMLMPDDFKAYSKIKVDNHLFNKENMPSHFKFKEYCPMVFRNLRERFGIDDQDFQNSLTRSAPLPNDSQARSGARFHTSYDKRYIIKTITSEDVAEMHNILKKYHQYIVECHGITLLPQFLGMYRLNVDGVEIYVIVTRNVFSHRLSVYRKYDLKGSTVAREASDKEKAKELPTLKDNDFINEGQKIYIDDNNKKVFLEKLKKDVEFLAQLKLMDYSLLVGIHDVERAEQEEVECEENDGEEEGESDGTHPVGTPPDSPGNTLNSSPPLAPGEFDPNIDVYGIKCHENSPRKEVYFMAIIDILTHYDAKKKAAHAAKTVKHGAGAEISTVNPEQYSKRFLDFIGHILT
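PI5P4Kalpha ADP-Glo assay; 5 microM ATP final; 60 min RT reaction; HEPES pH 7.4/EGTA/CHAPS, 5% DMSO; controls lacking substrate or enzyme; luminescent end-point.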
BAZ2B block – inhibitors of human BAZ2B bromodomain; Q9UIF8; AlphaScreen BAZ2B-H3K14Ac peptide displacement; Potency, µM (series often up to 114 µM), for inactives: top-dose activity change, negative = inhibition, hits mostly inhibitors; actives 4.4% (n = 360,000); also: potency is read from the fitted curve at half-maximal effect; % is scaled to controls: 0 for no effect and ±100 for the full control effect; nearly all actives have a fitted effect of over 60% in size
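BAZ2B 50 nM plus b-H3(5-23)K14Ac 50 nM, PBS pH 7.4/0.01% Tween-20, 30 min RT; compound added (max 110 uM), 30 min RT; streptavidin donor/Ni-chelate acceptor beads 10 ug/mL final, 20 min dark; AlphaScreen read.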
G9a inh – inhibitors of human histone lysine methyltransferase G9a; Potency, µM (doses to about 102 µM), without a hit: at the highest dose activity, negative = inhibition, usual class: inhibitors; actives 8.8% (n = 350,000); G9a H3K9 monomethylation, AlphaScreen, 2 h; AID 504332; also: potency is read from the fitted curve at half-maximal effect; % is scaled to controls: 0 for no effect and ±100 for the full control effect; nearly all actives have a fitted effect of over 75% in size
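Using a bead-based AlphaScreen, monomethylated H3K9 product from 2 h room-temperature reactions (G9a 20 nM, peptide 500 nM, SAM 20 uM) was detected with 0.5 ug/mL rabbit anti-H3K9me1 antibody.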
* marks the source's active call; other numbers are inactive results; ? = inconclusive; / = not tested or not shown; [ ] = dose if it differs, or a comment. Hits are enriched below; roughly 12% of the tested compounds scored in any of these assays. Unless noted, calls follow the shape of the dose curve; as a rule, active = well fitted curve in the direction sought with a large enough effect; inconclusive = small, poorly fitted or top-dose-only effect, or another doubt; inactive = no such curve, though single readings can be large; an effect the other way counts as inactive or inconclusive.

SMILES | JMJD2A Tudor inh | HP1b chromo inh | PLK1 PBD inh | PI5P4Ka inh | BAZ2B block | G9a inh
O=C(CCl)Nc1ccc(N2CCCCCC2)cc1 | 50.1µM* | ? | -22.6% | 2.2 | ? | 15.8µM*
CCOc1ccccc1OCCN1CCCC1 | 20µM* | -17.2% | -4.8% | -13.2 | -25.7% | 79.4µM*
Nc1c2c(nc3ccc(Br)cc13)N(c1ccccc1)CC2 | 10µM* | 50.1µM* | -6.2% | / | 39.8µM* | ?
CCCc1nn2c(=O)cc(COc3cccc(NC(=O)c4ccco4)c3)nc2s1 | -21.6% | 30.0% | -23.5% | -3.4 | -3.0% | -10.7%
CC(=O)Oc1c(/C=C(\C#N)C(N)=O)[nH]c2ccccc12 | -17.3% | 4.6% | -14.5% | -58.8* | -36.2% | 11.2µM*
O=C(NCC1CCCO1)c1ccccc1NS(=O)(=O)c1ccc(Br)s1 (stereo not drawn) | -11.1% | 3.5%[57 µM] | 23.8µM* | 2.8 | / | /
COc1ccc(OC)c(CNc2ccc3c(c2)CCC3)c1 | ? | ? | ? | -1.5 | ? | 31.6µM*
CCc1nc(C)cn1S(=O)(=O)c1ccc(Cl)c(Cl)c1OC | -11.9% | 11.2% | / | / | -32.9% | -20.9%[59 µM]
Cc1ccc(CN2CCC(=O)N2)cc1 | -9.4% | 27.5% | -7.7% | -3.0 | ? | ?
Cc1ccccc1-c1noc(-c2ccccc2OCC(=O)Nc2ccccc2[N+](=O)[O-])n1 | 20µM* | -11.2% | / | / | ? | 14.1µM*
CC1(C)CC(=O)C(C(C2=C(O)CC(C)(C)CC2=O)c2cccs2)C(=O)C1 (stereo not drawn) | -18.8% | 20.6% | 4.74µM* | ? | 3.4% | 44.7µM*
Oc1cc2c(cc1CN1CCN(c3ncccn3)CC1)OCO2 | ? | 13.2% | -29.1% | -3.9 | -29.8% | 3.98µM*
Cc1cc(=O)[nH]c(Nc2c(C)n(C)n(-c3ccccc3)c2=O)n1 | 1.1% | 15.2% | -8.1% | -6.7 | -4.9% | 21.7%[12.7 µM]
COc1cccc(C2C(C(=O)Nc3ccc(C)cc3C)=C(C)Nc3c(C(=O)Nc4cccc(C)c4)cnn32)c1OC (stereo not drawn) | -9.7% | 25.0% | / | / | -2.1%[57.1 µM] | -3.1%[59 µM]
Cc1cc(C)n(-c2nc(C)nc(NCc3ccccc3)n2)n1 | -19.3% | 43.4% | 3.0% | 0.5 | -4.6% | ?
C=CCN1CN(S(=O)(=O)c2cccc(Cl)c2)c2nc3ccccc3nc21 | -3.9% | 36.0% | 4.4% | 21.9 | -29.7% | 79.4µM*
COc1ccc(N2CCN(C(=O)Cn3nc(Cc4cccnc4)c4ccccc4c3=O)CC2)cc1 | -23.5% | 15.9% | / | / | ? | ?
O=C(CN1C(=O)NC2(CCCCC2)C1=O)N1CCN(S(=O)(=O)c2cccc([N+](=O)[O-])c2)CC1 | -9.0% | 23.3% | 6.2% | 3.0 | -2.6% | 3.5%[59 µM]
O=C1NC[C@@H](CCCCN2CCN(CC3CCCCC3)C(=O)C2=O)N(CC2CCCCC2)C1=O | / | / | -0.3% | -0.8 | / | /
CCNC(=O)C1(C)CCN(Cc2ccc(C#N)cc2)C1 (stereo not drawn) | / | / | 0.6% | 5.2 | / | /
CCCc1ccc(C2Sc3ccccc3NC3=C2C(=O)c2ccccc23)cc1 (stereo not drawn) | 15.8µM* | ? | / | / | 10µM* | 7.94µM*
CN(C(=O)c1ccc(NC(=O)Cc2ccc(NC(=O)C3CCCN(S(=O)(=O)c4cccc([N+](=O)[O-])c4)C3)cc2)cc1)C1CCCC1 (stereo not drawn) | -20.9% | 26.9% | -16.5% | 1.1 | / | /
O=C(NCc1ccc(Cl)cc1)c1n[nH]c([N+](=O)[O-])c1Cl | ? | 13.3% | 18.9µM* | -25.3 | -5.3% | 52.9%[59 µM]
CC(CCc1ccco1)NC(=O)c1cc2c(-c3ccccc3F)nn(C)c2s1 (stereo not drawn) | -21.3% | 7.9% | -2.3% | 2.4 | -1.8% | 89.1µM*

From PubChem BioAssay
